# From PubChem BioAssay AID1688 (National Center for Advancing Translational Sciences (NCATS), 2009)
# Hit rate of the full screen: of about 220,000 compounds, about 2,400 (1.1%) were called active. About 7% were inconclusive and are not listed. Only a selection was taken, and actives are over-represented in it overall. Unmarked numbers belong to inactive results. Calls come from the whole dose curve; as a rule, active = well fitted inhibition curve with a large enough effect; inconclusive = small, poorly fitted or top-dose-only effect, or effect the other way; inactive = no such curve, though single readings can be large or run the other way.
# Experiment: qHTS Multiplex Assay to Identify Dual Action Probes in a Cell Model of Huntington: Aggregate Formation (GFP); note: nearly all actives have a fitted effect of over 60% in size
# Details: PC12 HttQ103-GFP aggregates, Acumen cytometry, 40 h; series mostly up to 9.22 µM; activity change, negative = inhibition: at the top concentration
# Text: NIH Chemical Genomics Center [NCGC]
# NIH Molecular Libraries Probe Production centers Network [MLPCN]
# Assay Submitter (PI): Wei Zheng
# Huntington's disease is a neurodegenerative disorder caused by a trinucleotide repeat expansion in Exon 1 of the Huntingtin gene. The CAG trinucleotide encodes glutamine and polyglutamine expansions cause cell death in selective areas of the brain. Huntington polyglutamine repeats have the tendency to form aggregates which are observable in later stages of the disease. The exact nature of the aggregates, whether toxic, protective, or insignificant, is unclear.
# A stable PC12 cell line containing a gene fusion of Exon 1 of the Huntingtin gene linked to GFP under the control of the inducible ecdysone promoter were used as the cell-based model of Huntington Disease for high throughput screening. Exon 1 of the Huntingtin gene contained an expansion of 103 polyglutamines (Q103) which, when expressed, caused cell death and distinct, bright GFP aggregates. The amount of cell death and the size and intensity of GFP aggregates increased over time and induction level. The cell death were quantified with a measurement of ATP content in the cells. A maximal 40-50% of cell death was observed when the Huntington gene was induced in this cell line.
# We optimized this assay in a homogeneous 1536 well format. A quantitative high throughput screen (qHTS) was conducted on the PC12 cells which were induced to express the toxic fusion construct. Small molecules which reduced aggregate formation were identified bu using a laser scanning cytometer calibrated to detect the aggregates in cell lysates.
# PC12 cells stably containing a construct with an ecdysone inducible promoter expressing GFP fused to the exon 1 of HTTQ103 (Huntington protein which containing a 103 ployglutamine expansion) were used.
# NCGC Assay Protocol Summary:
# Sequence, Parameter, Description
# 1, Reagent, 5 uL 1500 cells/well 1536 TC treated White clear bottom plate
# 2, Compound, 23 nL Tebufenozide inducer (100 nM final) to all columns
# 3, Compound, 23 nL 40 uM to 0.5 nM Libraries
# 5, Reagent, 5 ul ATPLite cell death assay reagent
# 6, Detector, Aggregate quantitation by Acumen Explorer
# Media consisted of phenol red free DMEM + 5% equine serum (Hyclone # SH30072.03 ), 5% supplemented Bovine Calf Serum (Hyclone # SH30074.03 ), 1x pen/strep, no G418
# Acumen Explorer was used to quantitate GFP aggregates using the following criteria: […] laser excitation, 500-530 nm emission, the PMT was set at a voltage of 450 volts, and objects ranging in size of […] in size having a signal of 6 STDEV above background were collected.
# Control columns: 1 = DMSO, 2= 2 uM teb dilns (1:1), 4 = 100 nM Teb inducer. Sample columns received 100 nM Teb.
# % is set by controls: 0 for no effect and ±100 for the full control effect.
Structure (SMILES),"activity change, negative = inhibition",Potency
CC(=O)Nc1ccc(NC(=O)c2sc3nc4c(c(-c5ccc(C)cc5)c3c2N)CCC4)cc1,16.4% [at 46.1 µM],
O=C1CCCC(O)=C1N=Nc1ccc(S(=O)(=O)N2CCOCC2)cc1,-29.6%,
C/C(Cc1ccccc1)=N\NC(=O)CNC(=O)c1ccc2c(c1)OCCO2,2.88%,
Brc1ccc(-c2n(-c3ccccn3)c3ccccc3[n+]2-c2ccccn2)cc1,8.85%,
CC(=O)c1ccc(NC(=S)NC(=O)CC(C)C)cc1,-8.99% [at 46.1 µM],
Cc1ccc(NNC(=O)c2cccs2)cc1Cl,19%,
COC(=O)c1ccc(NC(=O)c2ccccc2NS(=O)(=O)c2ccccc2)cc1,,11.2 µM (active)
CCOC(=O)c1cnc(COc2ccccc2Cl)[nH]c1=O,2.2%,
COc1ccc(-c2cc(C(=O)NCc3ccco3)no2)cc1OC,10.5% [at 46.1 µM],
O=C(Nc1cccc(-c2nc3ccccc3[nH]2)c1)c1ccc(C(=O)Nc2cccc(-c3nc4ccccc4[nH]3)c2)cc1,29%,
Cc1ccc(C(=O)O)cc1S(=O)(=O)NCC1CCCO1 (configuration not stated),,3.98 µM (active)
O=C(CNC(=O)C(c1ccccc1)c1ccccc1)N/N=C\c1ccc2c(c1)OCO2,5.61% [at 46.1 µM],
O=C(Nc1ccc(N2CCN(C(=O)c3ccccc3)CC2)c(Cl)c1)c1ncn[nH]1,-29.1%,
CN(C(=O)CCn1c(=S)oc2ccccc21)C1CCCCC1,-13.5%,
Cn1c(=O)c2c(nc(NCc3ccccc3)n2CC(N)=O)n(C)c1=O,-3.14%,
CCOC(=O)N1CCN(C(=O)c2ccc(S(=O)(=O)c3ccc(C)cc3)c(NC(C)=O)c2)CC1,10.1% [at 46.1 µM],

Structure (SMILES),"activity change, negative = inhibition",Potency
Cc1cccc(NC(=O)CSc2nnc(CCNC(=O)OC(C)(C)C)o2)c1C,-7.25%,
CCN(CC)S(=O)(=O)c1ccc(N(C)Cc2ccc(C(F)(F)F)cc2)nc1,,10 µM (active)
Cc1c(Cl)c([N+](=O)[O-])nn1CCCC(=O)Nc1cc(Cl)ccc1Cl,6.08% [at 46.1 µM],
O=C(Cc1c(F)cccc1Cl)Nc1ccc(-n2cnnn2)cc1,-5.01% [at 46.1 µM],
COc1cccc(-c2nnc(NC(=O)c3ccc(S(=O)(=O)N(CC(C)C)CC(C)C)cc3)o2)c1,,5.01 µM (active)
COc1ccc(-c2csc(NC3OC(=O)c4ccccc43)n2)cc1 (configuration not stated),-6.69%,
COC(=O)c1sc2ncccc2c1OCc1ccc(Cl)cc1Cl,-3.42% [at 46.1 µM],
FC(F)(F)c1ccc(-n2cn[nH]c2=S)cc1,-29%,
CCOC(=O)C(NC(C)=O)C(=O)Nc1ccc(OC)cc1 (configuration not stated),1.08%,
O=C(CNC(=O)c1ccc(-c2ccccc2)cc1)OCc1ccc(Cl)cc1,17.4% [at 46.1 µM],
COc1ccccc1N(C)S(=O)(=O)c1ccc(C(=O)NC2CCCCCC2)cc1,21.4%,
CCOC(=O)N1CCN(C(=O)c2cc3c(-c4ccc(Cl)cc4)nn(C)c3s2)CC1,5.53% [at 46.1 µM],
Cc1cc(C(=O)CSc2nc(N)cc(=O)[nH]2)c(C)n1Cc1ccco1,0.897%,
COC(=O)c1ccccc1NC(=O)c1ccccc1NS(C)(=O)=O,3.87% [at 46.1 µM],
CCn1c(/C=C/c2ccc([N+](=O)[O-])o2)nc2ccccc2c1=O,,11.2 µM (active)
Cc1[nH]n(-c2ccccc2)c(=O)c1/C=N/NC(=O)c1ccoc1C,,7.08 µM (active)
